# Sampled rows, rich in hits. Any-hit rate of the full collection: about 12%.
# Sm TGR inh = blocks Schistosoma mansoni thioredoxin glutathione reductase; Q962Y6; purified TGR, DTNB reduction, TNB absorbance 405 nm; Potency, µM (doses to about 114 µM), inactives show at the highest dose activity change, negative = inhibition, usual class: inhibitors; hit rate 3% among 360,000; AID 485364; further: on the % scale 0 is the no-effect control and ±100 the full control effect; nearly all actives have a fitted effect of over 60% in size
#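 Kinetic colorimetric format: TGR-catalysed, NADPH-driven DTNB reduction monitored via TNB absorbance. Enzyme dispensed at 20 nM; compound exposure 15 min at room temperature before reaction start.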
# Pf growth 48h = inhibits P. falciparum growth in the first generation, 48 h; Potency, µM (titrated, usually from 28.7 µM), for inactives: at the highest dose activity change, negative = inhibition, hits mostly inhibitors; P. falciparum luciferase growth in erythrocytes, 48 h; hit rate 5.9% among 310,000; AID 504832; further: on the % scale 0 is the no-effect control and ±100 the full control effect
#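 Luminescence readout; reporter = integrated firefly luciferase in P. falciparum. RBC culture at 2% hematocrit, 0.1% parasitemia final, 37 C/5% CO2; decreased signal taken as growth inhibition.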
# AmpC no deterg = blocks E. coli AmpC beta-lactamase in detergent-free assay. P00811. AmpC nitrocefin hydrolysis, absorbance 480 nm, 0.0001% Triton. Potency, µM (highest dose often 57.1 µM), without a hit: at the top dose activity change, negative = inhibition, most hits filed as inhibitors. hit rate 0.52% among 330,000;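 further: plate controls were no compound for no effect and no enzyme for full effect; nearly all actives have a fitted effect of over 20% in size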
# Target sequence (P00811 whole entry, looked up): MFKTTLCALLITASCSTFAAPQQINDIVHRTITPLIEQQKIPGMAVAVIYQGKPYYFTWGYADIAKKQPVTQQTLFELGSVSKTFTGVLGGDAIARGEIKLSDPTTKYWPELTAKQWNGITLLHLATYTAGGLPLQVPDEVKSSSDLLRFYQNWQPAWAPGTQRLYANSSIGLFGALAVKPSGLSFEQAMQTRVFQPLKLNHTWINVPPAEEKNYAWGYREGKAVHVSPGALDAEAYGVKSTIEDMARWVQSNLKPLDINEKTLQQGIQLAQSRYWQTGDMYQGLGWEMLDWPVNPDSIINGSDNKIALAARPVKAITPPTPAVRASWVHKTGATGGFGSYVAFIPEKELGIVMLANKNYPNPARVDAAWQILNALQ
#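 20 mM phosphate pH 7.0 + 0.01% (detergent screen) or 0.0001% Triton X-100; 5.3 nM AmpC reagent; cpd preinc 15 min RT; nitrocefin (800 uM stock) to start; A480 q20 s × 4 min; Activity was normalised to no-enzyme and no-compound control wells.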
# SARS PLP yeast = SARS-CoV PLP inhibition in yeast | S. cerevisiae expressing SARS-CoV PLpro, growth rescue | Potency, µM (highest dose often 32.9 µM), inactives show top-dose activity, positive = growth rescue, actives largely listed as activators | hit rate 0.19% among 330,000 | AID 485353; calls by dose curve; further: 0% is about no effect; nearly all actives have a fitted effect of over 55% in size
# Pf growth 96h = P. falciparum growth inhibition at 96 hours | P. falciparum luciferase reporter growth, 96 h | Potency, µM (titrated, usually from 28.7 µM), for the others: at the highest dose activity change, negative = inhibition, hits mostly inhibitors | hit rate 6.9% among 320,000 | AID 504834; further: on the % scale 0 is the no-effect control and ±100 the full control effect
#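 Readout is luminescence from an integrated firefly luciferase in P. falciparum. Red cells, 2% hematocrit and 0.05% parasitemia final, were cultured with compound through two parasite generations (96 hours) at 37 C, 5% CO2.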
# AmpC detergent = inhibitors of E. coli AmpC beta-lactamase with detergent | AmpC hydrolysis of nitrocefin, absorbance 480 nm, 0.01% Triton | AID 485294 | Potency, µM (top dose mostly 114 µM), for inactives: top-dose activity change, negative = inhibition, actives largely listed as inhibitors | P00811 | hit rate 0.041% among 370,000;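 further: 0% = no-compound wells and -100% = no-enzyme wells; nearly all actives have a fitted effect of over 25% in size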
#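 AmpC (5.3 nM in the dispensed reagent) in 20 mM phosphate pH 7.0 with 0.01% (detergent screen) or 0.0001% Triton X-100 was preincubated with compounds for 15 min at room temperature. Nitrocefin was then added from an 800 uM solution, and hydrolysis was followed at 480 nm.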
# An asterisk follows results filed as active; ? = inconclusive; nt = not tested or not shown; [ ] = another dose, or the depositor's remark. Unless noted, the call rests on the fitted dose curve; in most records, active means well fitted curve in the direction sought with a large enough effect; inconclusive means small, poorly fitted or top-dose-only effect, or another doubt; inactive means no such curve, though single readings can be large; an effect the other way counts as inactive or inconclusive. Potency means the concentration at half of the fitted maximal effect.
SMILES,Sm TGR inh,Pf growth 48h,AmpC no deterg,SARS PLP yeast,Pf growth 96h,AmpC detergent
CCCCOc1ccc(Cc2cnc(N)nc2N)cc1,-9%,?,-17%,-2%,?,1%
Cc1ccc(-c2c[n+](CC(=O)Nc3cc(=O)n(C)c(=O)n3C)c3n2CCC3)cc1,-1%,4.1µM*,-40%,15%,1.2µM*,-22%
CN1CCCC(C#CC(O)(c2ccccc2)c2ccccc2)C1 (stereo not given),4%,?,-12%,0%,27%,3%
COC(=O)C1=C(C)N(Cc2ccccc2)C(=NCc2ccccc2)N[C@H]1c1cccc(F)c1,-21%,?,75%,-2%,9.3µM*,-11%
O=C(CCCNS(=O)(=O)c1cccc2nsnc12)NCc1ccc(Cl)cc1,1%,?,7%,3%,287%,-10%
O=C(NCc1ccccn1)c1nn(-c2ccccc2)c(=O)c2ccccc12,63%,-10%,-2%,-6%,1%,3%
COc1ccc(C[C@@H](NS(=O)(=O)c2ccc(C(=O)O)cc2)C(=O)O)cc1,-2%,-27%,-4%,2%,-5%,?
Fc1cccc(F)c1/C=N/NC(=S)Nc1cccnc1,2%,490%,-26%,3%,34%,?
CCN(CC)C(=O)COc1coc(CN2CCN(c3cccc(Cl)c3)CC2)cc1=O,-20%,-12%,71%,0%,8.3µM*,-6%
CCC(=O)NC(c1ccco1)c1cc(Br)c2cccnc2c1O (stereo not given),35µM*,?,-1%,2%,?,?
COc1cccc(-c2cc(C(=O)Nc3cccnc3)c3ccccc3n2)c1,3%,3.7µM*,-1%,-1%,?,?
COC(=O)CCC(=O)OC1(C)C(=O)C=C2C=C(C3CC3)N(CC(C)C)C=C2C1=O (stereo not given),-22%,2.9µM*,25%,1%,1.9µM*,5%
CO[C@H]1O[C@H](C)[C@@H](O)C[C@H]1NC(=O)OCc1ccccc1,1%,26%,2%,-3%,-21%,0%
O=C(O)C1CCN(C(=O)CCc2ccccc2)CC1,-2%,14%,32%,1%,-7%,-11%
COc1cc(NC(=O)CSc2nc3nc(C)c(Cc4ccccc4)c(C)n3n2)cc(OC)c1OC,5%,nt,nt,nt,nt,5%
COCCOC(=O)c1[nH]c2c(c1C)C(=O)CC(c1ccco1)C2 (stereo not given),45µM*,?,-12%,-7%,38%,?
Nc1ccccc1C#CC(=O)c1ccccc1,0.5µM*,?,-23%,-12%,3%,-6%
CC(c1ccco1)N(C(=O)c1ccccc1NS(=O)(=O)c1ccc(Cl)c([N+](=O)[O-])c1)c1ccccn1 (stereo not given),?,-1%,-47%,-15%,?,-6%
COC(=O)c1nc(NC(C)=O)n[nH]1,1%,-12%,-15%,9%,?,-8%
Cc1ccc(S(=O)(=O)N2CCCC(c3nc(-c4ccc(C)o4)no3)C2)cc1 (stereo not given),-14%,-3%,-17%,-4%,nt,-13%
O=C(NCc1ccco1)c1ccc(Cl)c(S(=O)(=O)N2CCOCC2)c1,-14%,2.3µM*,-10%,-4%,nt,-7%
CCOC(=O)N1CCC(Nc2c(NCCCN3CCN(C4CCCCC4)CC3)c(=O)c2=O)CC1,-2%,-5%,-20%,-4%,-6%,4%
Cc1ccc(C)c(N(CC(=O)N/N=C/c2ccc(-c3ccc([N+](=O)[O-])cc3)o2)S(=O)(=O)c2ccccc2)c1,-29%,?,-22%,-2%,?,0%
CCCCCCCNC(=O)C1(CC2CC(c3ccc(Cl)cc3)=NO2)CCN(C(=O)CCCCCBr)CC1 (stereo not given),-23%,32%,210%,2%,12µM*,-2%
CN(C)CC(O)CN1C(=O)NC(C)(C)C1=O (stereo not given),-6%[57.1 µM],12%,-18%,0%,2.1µM*,0%
SMILES,Sm TGR inh,Pf growth 48h,AmpC no deterg,SARS PLP yeast,Pf growth 96h,AmpC detergent
O=C(Cc1ccccc1)Nc1ccnn1C1CCN(Cc2nccs2)CC1,-4%,-3%,3%,5%,19%,-1%
COc1cc2nc(CN3CCN(S(=O)(=O)c4ccc(Cl)cc4)CC3)[nH]c(=O)c2cc1OC,-1%,?,112%,0%,?,?
COc1ccc(/C=C2\COc3ccccc3C2=O)c(OC)c1,-27%,?,-13%,-7%,9.3µM*,-14%
Cc1cccc(OCc2nc(CC(=O)Nc3ccc(Cl)cc3)cs2)c1,-3%,nt,nt,nt,nt,24%
Cc1ccc(-n2c3c(cc(C(=O)NC4CCSC4=O)c2=O)C(=O)CCC3)cc1 (stereo not given),79µM*,5%,-5%,0%,-5%,?
CCc1ccc(NC(=O)CSc2nc3ncccc3[nH]2)cc1,5%,nt,nt,nt,nt,15%
CCn1nc(C)cc1C(=O)N1CCCC(N(C)CCc2ccc(OC)c(OC)c2)C1 (stereo not given),-28%,-19%,75%,5%,?,2%
COc1ccc(CCn2c(=N)c(C(=O)NCC3CCCO3)cc3c(=O)n4ccccc4nc32)cc1OC (stereo not given),1%,?,14%,0%,?,1%
O=C(NCCc1ccccc1)C(=O)N/N=C/c1ccc2c(c1)OCO2,13%,37%,-28%,10%,45%,5%
Cc1cc(Cl)n2c(nc3ccccc32)c1C#N,3.2µM*,8.3µM*,-22%,-34%,?,4%
N#Cc1c(NCCCO)nc(-c2ccco2)c2c1CCCC2,6.3µM*,nt,51%,5%,?,1%
COc1ccc(Cc2n[nH]c(=S)n2C)cc1Br,32µM*,25%,17%,0%,1%,7%
COc1ccc(OC)c(NC(=O)Nc2ccc3c(c2)CCC3)c1,5%,-10%,8.9µM*,-12%,-22%,-6%
O=C(Nc1ccccc1Oc1cccnc1)C1CCCN(C/C=C/c2ccccc2)C1 (stereo not given),-10%,5.2µM*,107%,0%,?,3%
COC(=O)CSc1nnc(CNC(=O)c2ccc(S(=O)(=O)N3CCCCC3)cc2)n1C,4%,6%,19%,4%,1.5µM*,-11%
C#CCOCCOCCOCCNc1nc(N2CCN(C(=O)[C@H]([C@@H](C)CC)n3cc(CCCCN)nn3)CC2)nc(N2CCN(C(=O)[C@H](CCCCN)n3cc(CC(C)O)nn3)CC2)n1 (stereo not given in full),-3%,-1%,275%,2%,74%,5%
Cc1ccc(NC(=O)Cn2c(C)cc(C)c(C#N)c2=O)cc1F,3%,nt,nt,nt,nt,7%
Cc1noc(NC(=O)c2ccc(Cl)cc2)c1Cl,-10%,-27%,-24%,-1%,-13%,-13%
COc1ccc2cc(C(c3nnnn3CCc3ccccc3)N3CCC(O)CC3)c(=O)[nH]c2c1 (stereo not given),-26%,-5%,53%,-2%,0%,-3%
O=C(Cn1ccn(-c2cccc(Cl)c2)c(=O)c1=O)NCCc1ccccc1,-16%,nt,nt,nt,nt,-6%
C=CCS(=O)(=O)N1CCCC(N(C)CCc2ccc(OC)c(OC)c2)C1 (stereo not given),-27%,?,10%,-5%,5.2µM*,-5%

# From PubChem BioAssay
